Screens: PubChem BioAssay, National Center for Advancing Translational Sciences (NCATS)
HepG2 tox = qHTS for Inhibitors of TGF-b: Cytotox Counterscreen; HepG2 CAGA-GFP viability, ATP luminescence, 18 h; hit rate 0.76% among 410,000; Potency, µM (doses to about 46.1 µM), for inactives: top-dose activity change, negative = cytotoxicity, actives largely listed as cytotoxic
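CellTiter-Glo luminescence gave cytotoxicity after 18 hours at 37 degrees C. The cells were HepG2 CAGA-GFP in 1% FBS DMEM, stimulated with 500 pg/mL TGF-beta after compound addition. %Activity was normalised to no-cell wells (complete cell-killing) and DMSO (no toxicity), and curves were fitted and classified.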
Nrf2 inh = Nrf2 qHTS screen for inhibitors. A549 ARE-Fluc reporter, luciferase luminescence, 18-24 h. Potency, µM (series often up to 46 µM), inactives show at the top dose activity change, negative = inhibition, actives largely listed as inhibitors. hit rate 2.1% among 360,000; note: % is set by controls: 0 for no effect and ±100 for the full control effect; nearly all actives have a fitted effect of over 60% in size
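Concentration-response testing used A549 ARE_Fluc cells at 5000 cells/well. Following an 18-24 h compound incubation, viability was read by fluorescence (Ex 405/Em 525) and luciferase output by luminescence.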
A549 tox = Nrf2 qHTS screen for inhibitors: counterscreen for cytotoxicity; A549 ARE-Fluc cells, CellTiter-Fluor viability, 18-24 h; Potency, µM (highest dose often 46 µM), for the others: at the highest dose activity change, negative = cytotoxicity, hits mostly inhibitors; hit rate 0.16% among 390,000; AID 504648, 2011; note: % is set by controls: 0 for no effect and ±100 for the full control effect
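A549 ARE_Fluc cells in 5% FBS OPTI-MEM were exposed to compounds in concentration-response for 18-24 h at 37 deg C. Viability was read by CellTiter-Fluor fluorescence (Ex 405/Em 525) after 30 min, before the luciferase read.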
Nrf2 activator = qHTS of Nrf2 Activators; AREc32 ARE-luciferase reporter (MCF7-derived line), luminescence, 24 h; Potency, µM (titrated, usually from 46.1 µM), inactives show at the top dose activation, most hits filed as activators; hit rate 0.31% among 410,000; note: % of control where 0% means no effect; nearly all actives have a fitted effect of over 65% in size
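Cells of the AREc32 ARE-luciferase line are plated in OPTI-MEM containing 5% FBS and left overnight at 37 deg C. Compounds are pinned in, incubation continues 24 hr, and firefly luciferase signal is then measured.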
TGFb inhibitor = qHTS for Inhibitors of TGF-b; HepG2 CAGA-GFP TGF-b/SMAD3 reporter, GFP fluorescence, 18 h; TGF-beta stimulated, 500 pg/mL final; Potency, µM (titrated, usually from 46.1 µM), for the others: at the highest dose activity, negative = inhibition, usual class: inhibitors; hit rate 1.2% among 410,000; AID 588855, 2011; note: % is set by controls: 0 for no effect and ±100 for the full control effect; nearly all actives have a fitted effect of over 65% in size
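HEPG2 CAGA-GFP reporter cells (1000/well, DMEM with 1% FBS) received compounds, then recombinant TGF-beta at 500 pg/mL final for 18 hours at 37 degrees C. Per-cell GFP summed per well was normalised to unstimulated and stimulated DMSO controls before curve fitting.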
* marks the source's active call; other numbers are inactive results; ? = inconclusive; . = no result given. Rows were chosen to be rich in hits. Some 3.6% of all compounds tested hit in one or more screens of this group. Calls come from the whole dose curve; as a rule, active = well fitted curve in the direction sought with a large enough effect; inconclusive = small, poorly fitted or top-dose-only effect, or another doubt; inactive = no such curve, though single readings can be large; an effect the other way counts as inactive or inconclusive. Potency is the fitted concentration of half-maximal effect.

SMILES	HepG2 tox	Nrf2 inh	A549 tox	Nrf2 activator	TGFb inhibitor
Cc1ccccc1N1CCN(C(=S)c2ccc([N+](=O)[O-])cc2)CC1	-8%	-13%	1%	0%	?
Cc1ccc(NC(=O)c2cccs2)cc1[N+](=O)[O-]	1%	?	-11%	14µM*	-3%
CCOC(=O)c1c(NC(=O)/C=C/C(=O)O)sc(C)c1-c1ccc(C)c(C)c1	-104%	-15%	0%	?	?
CCc1ccc(NC(=O)c2cnc(N3CCN(c4ccccn4)CC3)c3ccccc23)cc1	-2%	12µM*	?	0%	19%
O=C(C1=C[C@@H](C2CCCCC2)C[C@@H](OCc2ccc(CO)cc2)O1)N1CCOCC1	-22%	-1%	-15%	3%	-14%
Cc1cc2c(N)cccc2nn1	-19%	0%	-1%	0%	-2%
Cc1ccc2c(CN3CCN(S(=O)(=O)c4ccc5c(c4)OCCO5)CC3)cc(=O)oc2c1C	-20%	16µM*	-19%	1%	?
Cc1cccc(C)c1-n1nnnc1C1c2ccccc2C(=O)N1CCc1ccccc1F (configuration not stated)	.	.	.	13µM*	.
COc1ccc(S(=O)(=O)N2CCCCCC2)cc1C(=O)Nc1ccc(C)cn1	-3%	4%	3%	-1%	-20%
CC1CCCCC1NC(=O)NC(=O)CCl (configuration not stated)	-43%	0%	-10%	14µM*	-21%
CCC1CN(C(=O)NCc2ccccc2)c2cc(Cl)ccc2O1 (configuration not stated)	0%	?	6%	-1%	?
CCC1CCCCN1CCCNC(=O)c1ccc2c(c1)N(Cc1cccc(Cl)c1)C(=O)c1ccccc1S2(=O)=O (configuration not stated)	-100%	.	-1%	0%	10µM*
COC(=O)c1ccc(C2NCCc3cc(OC)c(OC)cc32)cc1 (configuration not stated)	-20%	11%	9%	1%	-10%
O=C(CS(=O)(=O)c1cccc2nsnc12)N1CCN(c2ccccc2F)CC1	-66%	.	14%	4%	16µM*
CCN(CC)CCCNC(=O)c1oc2c(c1C)-c1nn(Cc3ccc(Cl)cc3)cc1CC2	13µM*	12%	-2%	15%	-25%
COC(=O)Nc1csc2c1NC(=O)CCCC2	-29%	-7%	6%	-1%	10%
CC1(C)CC(=O)C2=C(C1)N=C1c3ccccc3C(=O)C1C2c1ccc(Cl)cc1 (configuration not stated)	-10%	26µM*	26µM*	0%	?
COc1cc(NS(=O)(=O)c2ccc(C)cc2C)cc(OC)c1OC	-19%	10µM*	-21%	0%	0%
COc1c(C)cccc1C(=O)Nc1ccc(-c2nc3ccccc3s2)c(Cl)c1	-2%	26µM*	-23%	0%	28%
CCc1nc2ccc(C(=O)NCCOc3ccc(OC)cc3)cn2c1N(C)Cc1ccc(OC)cc1	-34%	.	.	0%	?
Cc1ccc(-c2nc3ccccc3[nH]2)cc1NC(=S)NC(=O)c1ccccc1Br	-12%	18µM*	?	2%	?
COc1ccc(-c2ccoc2)cc1C1C2C=CCC(C)C2C(=O)N1Cc1ccccc1 (configuration not stated)	-28%	?	-15%	.	16µM*
CCCN(CCC)CC(O)Cn1cc(/C=C/C(=O)c2ccc(OCC)cc2)c2ccccc21 (configuration not stated)	13µM*	2%	?	13%	?
Cc1coc2c(C)c3oc(=O)c(CCC(=O)N[C@@H](C)C(=O)N[C@@H](Cc4ccccc4)C(=O)O)c(C)c3cc12	-2%	-2%	-1%	0%	12%
C=CC[C@@H](CC(=O)N(CCO)Cc1ccccc1)C(=O)N[C@H](COC(=O)[C@@H](CC=C)Cc1ccc(F)cc1)Cc1ccccc1	-13%	?	-29%	-2%	?
Cc1c(Cc2ccccc2)c(=O)oc2c(C)c(OCC(=O)NCC3CCC(C(=O)O)CC3)ccc12 (configuration not stated)	-20%	-17%	6%	0%	6%
COc1ccc(NC(=O)C2CCCN(S(=O)(=O)c3ccc4c(c3)CCCN4C(C)=O)C2)cc1Cl (configuration not stated)	-16%	16µM*	-4%	2%	?
Cc1ccc(-n2c(SCC(=O)O)nc3sc4c(c3c2=O)C(C)CCC4)cc1 (configuration not stated)	3%	?	0%	0%	-4%
